# Experimental data taken from publication PMC5540273 (PLoS ONE, 2017).
# What was measured:
# Conditions in all cases: concentration: 1 μM, replicates: in singlicate; n = 1
# [1] = system: T1, DLK
# T1 construct: gene MAP3K12
# [2] = system: T2, DMPK2
# T2 construct: gene CDC42BPG
# [3] = system: DMPK
# [4] = system: T3, DRAK1
# T3 construct: gene STK17A
# [5] = system: T4, DRAK2
# T4 construct: gene STK17B
# [6] = system: DYRK1A
# [7] = system: DYRK1B
# [8] = system: DYRK2
# [9] = system: EGFR
# [10] = system: EIF2AK1
# [11] = system: EPHA1
# [12] = system: EPHA2
# [13] = system: EPHA3
# [14] = system: EPHA4
# [15] = system: EPHA5
# [16] = system: EPHA6
# [17] = system: EPHA7
# [18] = system: EPHA8
# [19] = system: EPHB1
# [20] = system: EPHB2
# 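Note: KINOMEscan kinase panel screen.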
Structure (SMILES),%Inh [1] [%],%Inh [2] [%],%Inh [3] [%],%Inh [4] [%],%Inh [5] [%],%Inh [6] [%],%Inh [7] [%],%Inh [8] [%],%Inh [9] [%],%Inh [10] [%],%Inh [11] [%],%Inh [12] [%],%Inh [13] [%],%Inh [14] [%],%Inh [15] [%],%Inh [16] [%],%Inh [17] [%],%Inh [18] [%],%Inh [19] [%],%Inh [20] [%]
COc1cc(Nc2nccc(N3CCC(NC(=O)C(C)c4ccc(Cl)cc4)C3)n2)cc(OC)c1OC (stereo not drawn) [GSK1379757],29,8,0,0,0,9,0,0,23,0,4,23,0,22,0,18,2,14,0,0
O=C(NCCNc1ccnc(Nc2ccc(F)cc2)n1)Nc1ccc2c(c1)OCO2 [GSK1379882],5,11,0,10,0,7,0,23,0,0,15,0,0,0,0,0,0,0,18,0
Nc1n[nH]c2nnc(-c3ccccc3)c(-c3ccccc3)c12 [GW554060],25,0,0,0,0,23,0,20,36,0,15,6,0,12,0,28,0,10,9,0
Cc1cccc(-c2cc(-c3c[nH]nc3-c3ccccn3)ccn2)c1 [GW679395],13,1,0,0,0,24,0,0,31,0,38,7,0,22,0,13,0,13,33,17
CN(C)c1cc(-c2ccc3c(N)n[nH]c3c2)nc(N)n1 [GSK2219329],7,5,0,36,0,9,5,67,43,0,15,0,4,8,0,0,0,3,14,0
CCC(=O)c1c(-c2ccccc2)c2cc(Cl)ccc2c(=O)n1Cc1cc(S(C)(=O)=O)n(CC(N)=O)n1,0,0,0,0,0,0,0,0,0,0,0,15,0,0,0,0,0,0,0,0
COc1ccc(-c2cc3c(C)nc(N)nc3n([C@H]3CC[C@H](OCCO)CC3)c2=O)cn1,0,0,8,16,14,0,0,0,12,8,13,0,0,12,11,11,0,0,0,0
Cl.c1ccc(Cn2cnc3cc(Nc4ncnc5ccccc45)ccc32)cc1 [GW272142],6,11,0,0,0,17,2,21,20,0,4,0,0,12,0,10,0,10,0,0
COc1cc(Nc2nccc(N3CCC(NC(=O)C4COc5ccccc5O4)C3)n2)cc(OC)c1OC (stereo not drawn) [GSK1379761],60,0,0,0,0,0,5,19,43,0,1,17,1,2,0,0,0,5,6,8
Cc1ccc(-c2ccc3c(ccc4sc5c(c43)NC[C@@H](C)N=C5N(C)C)n2)cn1,0,0,0,0,0,0,0,0,23,7,0,0,0,0,0,0,0,0,0,0
COC(=O)c1c(-c2ccccc2)c2cc(Br)ccc2c(=O)n1Cc1ccc(S(C)(=O)=O)cc1,0,5,0,3,0,20,45,44,5,13,0,22,0,33,16,45,24,23,14,21
Nc1n[nH]c2ncc(-c3ccccc3)cc12 [SB-517081],27,0,0,34,0,17,0,30,0,18,0,2,0,0,0,0,5,10,18,14
CCS(=O)c1ccc(-c2coc3ccc(-c4nnc(C)o4)cc23)cc1 (stereo not drawn),30,0,6,0,0,0,7,0,5,0,5,13,4,0,4,12,0,0,0,0
Nc1nccc2scc(-c3ccc4c(c3)CCN4C(=O)Cc3ccccc3)c12 [GSK2576924],7,22,0,1,0,0,19,20,21,0,9,6,38,4,0,2,4,15,0,14
O=C(Nc1n[nH]c2cc(-c3ccccc3F)ccc12)C1CC1 [SB-733371],0,0,0,0,0,4,0,3,0,0,22,0,19,0,0,5,0,22,4,0
CN1C(=O)C(Nc2ccccc2)=C(c2ccccc2)C1=O [SB-300079],1,0,0,0,0,0,17,10,16,0,0,0,0,0,4,0,0,0,17,0
Cl.NS(=O)(=O)c1cccc(Nc2cc(-c3ccc(F)cc3)n[nH]2)c1 [GW824645],0,0,1,0,0,0,0,24,0,0,0,0,0,0,0,0,0,21,0,0
Cc1cccc(-c2nc(Nc3ccc4c(cnn4C)c3)c3ccccc3n2)n1 [GW876731],0,22,8,7,3,0,20,11,0,0,6,0,0,0,1,0,0,0,3,6
COc1cc2ncn(-c3cc(OCc4ccc(S(C)(=O)=O)cc4)c(C(N)=O)s3)c2cc1OC [GW869979],13,10,0,0,23,22,20,1,25,7,0,0,7,0,0,0,22,17,9,9
CCCC(=O)Nc1n[nH]c2ncc(-c3cccc4ccccc34)cc12 [SB-642057],0,4,0,0,0,30,0,4,20,13,0,0,0,2,0,0,4,1,15,19
Nc1ncnc2c1ncn2-c1cccc(F)c1 [SKF-97560],19,14,0,20,0,25,13,13,9,28,11,9,0,4,0,0,10,10,17,4
